In publication PMC9574860, “Chemical Toolkit for PARK7: Potent, Selective, and High-Throughput” (Journal of Medicinal Chemistry, 2022) one finds Inhibition % data, which are given here for 125 compounds.

The structures appear in SMILES notation. Hit rate of the full screen: of about 7,900 compounds, about 400 (5.1%) showed an effect of 50% or more. Shown is part of a subset that was picked to be rich in strong results.

In this experiment the target is Parkinson's disease protein 7 (PARK7/DJ1) (human, UniProt Q99497). The experiment in a line: primary screen, percent inhibition; read as competition with a fluorescent probe by fluorescence polarization; higher = more effect of the substance. The note with it: 100 µM. A digest of the protocol: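 Fluorescence-polarization probe displacement (JYQ-107, 20 nM final, 2 h) after 2 h preincubation of PARK7 (0.2 μM final) with each fragment at 100 μM final. Read-out ex/em 480/520 nm; remaining activity derived from FP signal loss relative to reference controls.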
Parkinson's disease protein 7 (PARK7/DJ1), sequence (Q99497 whole entry, looked up, the tested form may be a part): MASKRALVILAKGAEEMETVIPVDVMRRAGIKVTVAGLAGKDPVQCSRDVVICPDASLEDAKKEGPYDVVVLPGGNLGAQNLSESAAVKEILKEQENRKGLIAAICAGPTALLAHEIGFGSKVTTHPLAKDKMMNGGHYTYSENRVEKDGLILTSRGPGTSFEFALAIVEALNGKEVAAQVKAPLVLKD
With `COc1cc(S(=O)(=O)n2cccn2)c(C)cc1C`, the Inhibition % came to 5.05%.

Take `O=C(CCl)c1ccccc1`: the Inhibition % was 56.6%. With `O=C(CCl)Nc1ccc2c(c1)OC1(CCCCC1)O2` the figure was 93.3%; with `COC(=O)Nc1ccc(S(=O)(=O)F)cc1`, 34.7%. With `O=S(=O)(C=Cc1ccccc1)NC1CCCn2ncnc21` (centres unmarked) the figure was 12.3%. In the case of `N#CC1(NS(=O)(=O)c2ccc(S(=O)(=O)F)cc2)CCC1` it was 31.4%; in that of `C=CC(=O)N1CC(Cc2cccs2)C1`, 12.5%.

As for `C=CCNC(=O)C(C#N)=Cc1cccc(O)c1`, the Inhibition % amounted to 4.34%.

As to `COCC1CN(C(=O)c2c[nH]c(C#N)c2)CC(C)(C)O1` (centres unmarked), the Inhibition % was determined as 10.6%. `N#Cc1ccncc1C(=O)O`: the Inhibition % was found to be 12.3%. `O=S(=O)(F)c1ccc2cnccc2c1`: the Inhibition % is 86.1%. In the case of `Cc1cccc(N(Cc2ccccc2)C(=O)CCl)c1` it was 9.42%; in that of `Cc1nc(S)c(C#N)c(C)c1C`, 3.15%. With `O=C(CCl)Nc1ccccc1Oc1ccccc1`, the Inhibition % came out at 6.38%.

On to `COc1cccc(NC(=O)CN(C)C(=O)CCl)c1`, for which the Inhibition % came out at 95.9%.

On to `C=CC(=O)N1Cc2ccccc2OC(C)(C)C1`, for which the Inhibition % is given as 13.6%. As to `O=C(CCl)N(C1CCCCC1)C1CCCCC1`, the Inhibition % worked out at 4.3%.

For the compound `COc1ccc(NC(=O)CCCl)cc1`, the Inhibition % was 4.56%. In the case of `O=S(=O)(F)c1ccc(S(=O)(=O)Nc2ccccn2)cc1` it was 5.71%; in that of `CN1CCC(n2cc(-c3ccc(S(=O)(=O)F)cc3)nn2)C1=O` (centres unmarked), 9.08%. Regarding `C=CC(=O)N1CCC(CCF)CC1`, the Inhibition % stood at 5.32%. With `C=C(C)c1nc(C#N)c(NCc2ccccc2)o1` the figure was 9.08%. Take `N#CC1CC2(CC(=O)N2)C1` (centres unmarked): the Inhibition % is given as 5.93%. In the case of `Cc1ccc(S(=O)(=O)F)cc1C(=O)O` it was 87.9%; in that of `Cl.O=C(CCl)c1ccncc1`, 95.3%; in that of `O=C1CCCN1CCCl`, 5.09%. In the case of `C=CC(=O)Nc1ccc(Cl)cc1` it was 5.59%; in that of `O=C(CCl)Nc1nc2ccc([N+](=O)[O-])cc2s1`, 6.68%. In the case of `CC(CNc1nccnc1C#N)c1ccc(F)c(F)c1` (centres unmarked) it was 22.4%. With `O=C(O)c1coc(C(=O)CCl)c1`, the Inhibition % amounted to 96.1%. Regarding `Cn1cc(C=C(C#N)C(=O)NCCc2ccccc2)cn1`, the Inhibition % was found to be 9.69%. In the case of `C=CC(=O)NCC1CCN(c2ccccc2)CC1` it was 3.72%; in that of `CN(C)S(=O)(=O)c1cccc(NC(=O)CCl)c1`, 15.5%.

For the compound `Cc1c(C#N)c(NC(=O)CCl)n(-c2ccc(F)cc2)c1C`, the Inhibition % came to 1.78%. With `C=CC(=O)N1CCOCC1c1c(C)nn(C)c1C` (centres unmarked) the figure was 12.6%.

`Cc1csc(C(C#N)=Cc2cccc3c2OCCCO3)n1`: the Inhibition % is listed as 1.3%. In the case of `CC(=O)NCCc1ccc(C(=O)CCl)s1` it was 90.4%. In the case of `C=CC(=O)N(CC)C1CCS(=O)(=O)C1` (centres unmarked) it was -4.06%; in that of `CN(CC(=O)Nc1c(Cl)cccc1Cl)C(=O)CCl`, 7.36%; in that of `CN(C(=O)CCCl)c1ccccc1`, 9.16%.

In the case of `C=CC(=O)N1CC(Cc2cccc(C)c2)C1`, the Inhibition % turned out to be 6.59%. With `C=CC(=O)NCC1(C)CC(F)(F)C1` the figure was 5.99%. In the case of `N#Cc1cccc(OCC(F)(F)F)n1` it was -0.809%; in that of `N#CSc1c(Cl)nc2sccn12`, 13.7%; in that of `O=C(CC1SC(=O)NC1=O)Nc1ccccc1` (centres unmarked), 82.7%. With `O=C(CCl)NCCc1cccs1` the figure was 31.1%.

For the compound `O=C(c1ccccc1)N1CCN(C(=O)n2ccnc2)CC1`, the Inhibition % is given as 2.18%. Regarding `CC1(C)OB(C2CNC2)OC1(C)C.O=C(O)C(F)(F)F`, the Inhibition % was found to be 11.6%. Consider `COc1cc(C)c(C)cc1S(=O)(=O)n1cnc(C)c1`, for which the Inhibition % is reported as 6.69%. For the compound `C=CC(=O)NCCc1cncnc1`, the Inhibition % was determined as 10.1%. With `COc1cccc(C2CCCN2C(=O)CCl)c1` (centres unmarked) the figure was 2.56%; with `Cn1cc(C(=O)O)c(CCCCl)n1`, 6.81%.

In the case of `O=C(O)CN1C(=O)CSC1=O`, the Inhibition % is given as 17.6%. On to `C=CC(=O)N1CCN(CCc2ccc(F)cc2)CC1`, for which the Inhibition % is 8.07%. In the case of `O=C(CCl)N1CCN(S(=O)(=O)Cc2ccccc2)CC1` it was 13.1%. In the case of `Cc1cc(C(=O)CCl)c(C)n1CC(F)(F)F` it was 1.46%; in that of `Cc1cc(C)nc(S(=O)(=O)F)n1`, 55.9%; in that of `O=C(CCl)c1sccc1Cl`, 94.4%. In the case of `CC(C)c1ccc(NC(=O)CCl)cc1` it was 95.8%; in that of `Cn1cc(S(=O)(=O)Oc2cnc3ccccc3c2)cn1`, 6.55%.

For the compound `O=C1SCCN1CC(=O)N1CCCc2ccccc21`, the Inhibition % was 7.03%.

As to `C=CC(=O)N1CC(S(=O)(=O)c2ccccc2F)C1`, the Inhibition % is 5.39%. In the case of `C=CC(=O)NC1C2CCOC2C12CCC2` (centres unmarked) it was 8.04%. With `N#CC1COCCN1C(=O)c1cccc(S(=O)(=O)F)c1` (centres unmarked) the figure was 93.6%. With `O=C(CCl)NNC(=O)c1ccccc1` the figure was -3.2%.

For the compound `C=CC(=O)N(C)Cc1cc2ccccc2o1`, the Inhibition % is 5.57%. On to `CC1(C)OB(c2ccc(OCCS(C)(=O)=O)cc2)OC1(C)C`, for which the Inhibition % is listed as -1.19%. In the case of `Cc1ccc(C(=O)O)cc1B1OC(C)(C)C(C)(C)O1` it was 9.09%; in that of `C=CC(=O)Nc1c(C)nn(CC)c1C`, 2.74%; in that of `O=C(O)c1cc(S(=O)(=O)F)ccc1Cl`, 7.95%. `Cn1cc(B2OC(C)(C)C(C)(C)O2)cn1`: the Inhibition % was determined as 4.89%. With `O=C(Oc1ccccc1)N1CC(O)C1` the figure was 29%; with `N#Cc1ccnc(Cl)n1`, 3.95%; with `Cc1nn(-c2ccccc2)c(C)c1C=C(C#N)C(=O)O`, 6.36%. In the case of `O=C(CCl)NC(=O)NCCc1cccs1` it was 11.2%; in that of `O=C(Cc1ccc(S(=O)(=O)F)cc1)Nc1ccccc1Cl`, 12.8%; in that of `CCOc1ccc(S(=O)(=O)n2nc(C)cc2C)cc1C`, 7.03%. As for `C=CC(=O)N1CCCc2[nH]c3ccc(F)cc3c2C1`, the Inhibition % was 71.3%. On to `C=CC(=O)N1CCN(C(=O)CN2C(=O)CCC2=O)CC1`, for which the Inhibition % is listed as 6.08%.

As for `O=C1Cc2cc(C(=O)CCl)ccc2N1`, the Inhibition % is 81.4%. With `C=CC(=O)NC(NC(=O)C=C)c1ccccc1F` the figure was 14.4%; with `N#Cc1ncn(CCCOc2ccc(Cl)cc2)n1`, 9.73%. Take `CC(=O)NCCc1ccc(C(=O)CCl)cc1F`: the Inhibition % was 81.3%. For `Cc1ccc(C)c(C(=O)Cn2cnc(C#N)n2)c1`, the Inhibition % was -2.83%. In the case of `C=CC(=O)N1CC(C(C)C)c2ccccc21` (centres unmarked) it was 5.57%; in that of `O=C(CCl)Nc1ccc(Oc2ccccc2Cl)cc1`, 93.7%; in that of `O=C(CCCl)Nc1cccc(Cl)c1`, -0.704%.

`N#CN(Cc1nnc(C2CCC2)o1)c1ccc(F)c(Cl)c1`: the Inhibition % was -0.412%. In the case of `Cc1ccc(S(=O)(=O)F)nn1` it was 65.4%.

As to `C=CC(=O)Nc1ccc2c(c1)OCCCO2`, the Inhibition % was 3.17%.

With `C=CC(=O)N1CCOC[C@@H]1CC(C)C`, the Inhibition % was found to be 6.89%. In the case of `COc1ccc(C(C)(C)C)cc1S(=O)(=O)n1ccnc1C` it was 7.71%; in that of `Cl.O=S(=O)(F)CC1CCCNC1` (centres unmarked), 7.49%; in that of `O=C(CCl)N1CCCCCC1`, 14.9%.

Consider `Cl.Cl.O=C(O)C1CCN(C(=O)C=Cc2nc3ccccc3s2)C1` (centres unmarked), for which the Inhibition % was found to be 9.53%. With `O=C(CCCl)Nc1ccc(S(=O)(=O)N2CCCC2)cc1` the figure was 3.33%; with `O=C(CN1C(=O)CCC1=O)c1ccccc1F`, 9.1%. In the case of `O=C(CCl)N1CCN(C(=O)Nc2ccccc2)CC1` it was 64.2%; in that of `C=CC(=O)N1CCC[C@H]1C(=O)NC`, 4.18%; in that of `O=S(=O)(F)c1ccc(S(=O)(=O)Nc2ccnnc2)cc1`, 8.23%. In the case of `O=C(O)c1ccc(CS)cc1` it was 17.3%; in that of `Cc1ccccc1CCNC(=O)n1ccnc1`, 101%; in that of `Cc1ccc(CNC(=O)CCl)cc1`, 1%. Regarding `O=C(CCCl)Nc1ccc2c(c1)OCO2`, the Inhibition % is given as 13.1%. In the case of `Cc1cc(C(=O)CCl)c(C)n1-c1ccccn1` it was 71.3%; in that of `NC(=O)c1ccccc1NC(=O)CCl`, 0.06%; in that of `N#Cc1ncn(CC(=O)N(C2=CCCCC2)C2CC2)n1`, 29.4%. Regarding `CC1CC(Sc2nnc(-c3ccco3)o2)C(=O)O1` (centres unmarked), the Inhibition % stood at 1.96%.

As for `O=C(CCl)Nc1ccc(I)cc1`, the Inhibition % is on record as 93.2%. In the case of `O=C(CCl)Nc1cc2c(cc1[N+](=O)[O-])OCCCO2` it was 3.15%; in that of `O=c1onc(-c2cnccn2)n1Cc1cccc(F)c1`, -2.87%.

Consider `O=S(=O)(F)c1ccc2c(c1)NCC2`, for which the Inhibition % is 26.6%. With `CCc1nc(C)cn1S(=O)(=O)c1cc(Cl)ccc1OC` the figure was 5.69%.

Take `COc1ccc2cc(CN(C)C(=O)CCl)ccc2c1`: the Inhibition % was 8%. With `CC(c1ccccc1)N(C)C(=O)CCl` (centres unmarked) the figure was 98.5%; with `ClCC1COCCO1` (centres unmarked), -2.68%. With `CCc1cnccc1C(=O)N1CCCC(C2OCCO2)C1` (centres unmarked) the figure was 12.5%. As for `C=CC(=O)NC(c1ccco1)C(C)(C)C` (centres unmarked), the Inhibition % is 7.05%. In the case of `O=C(CCl)NCCOc1ccc(Cl)cc1` it was 20.3%; in that of `COC(=O)Nc1ccc(S(=O)(=O)F)cc1[N+](=O)[O-]`, 101%; in that of `CCN(Cc1ccc2c(c1)OCCO2)C(=O)CCl`, 17.9%. `O=C(Nc1ccccc1)NN(C(=O)CCl)c1ccccc1`: the Inhibition % amounted to 93.5%. As for `O=C(CCCl)N1CCN(c2ncccn2)CC1`, the Inhibition % came to 3.8%. With `Cc1nc(C=CC(=O)N2CCC(C)(C(=O)O)C2)cs1` (centres unmarked) the figure was 5.72%; with `CC1(C)C(=O)NC1C1CCN(CC(C)(O)C(F)(F)F)CC1` (centres unmarked), 6.49%.
